Experimental data published in ChEMBL document CHEMBL1961873, “Compounds: GSK PKIS; Assays: Nanosyn kinase panel” (2012).
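Note: each value is the mean inhibition of MST2.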

The compounds below were run against T1, Serine/threonine-protein kinase 3 (Homo sapiens) (UniProt Q13188). Details: at 1 µM.
T1 sequence (whole entry): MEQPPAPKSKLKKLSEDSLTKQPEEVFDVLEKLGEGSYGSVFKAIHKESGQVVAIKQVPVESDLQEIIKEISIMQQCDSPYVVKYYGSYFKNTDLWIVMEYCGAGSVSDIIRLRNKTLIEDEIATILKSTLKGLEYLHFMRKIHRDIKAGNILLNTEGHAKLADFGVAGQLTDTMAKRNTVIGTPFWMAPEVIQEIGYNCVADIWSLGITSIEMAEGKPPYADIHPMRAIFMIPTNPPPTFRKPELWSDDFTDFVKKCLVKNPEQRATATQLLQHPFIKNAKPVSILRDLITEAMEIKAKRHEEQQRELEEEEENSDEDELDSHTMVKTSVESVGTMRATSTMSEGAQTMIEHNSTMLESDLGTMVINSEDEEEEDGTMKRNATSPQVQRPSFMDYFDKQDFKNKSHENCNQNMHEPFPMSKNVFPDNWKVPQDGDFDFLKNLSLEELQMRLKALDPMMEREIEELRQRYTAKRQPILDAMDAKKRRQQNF
Compound `CN1CCC(n2cnc(-c3ccc(F)cc3)c2-c2ccnc(N)n2)CC1` has an inhibition of 6.77%.
`NC(=O)c1sc(-n2cnc3ccc(C(F)(F)F)cc32)cc1OCc1ccccc1Br` gave an inhibition of 4.74%.
Work on `CN(C)CCOc1ccc(-c2nc(-c3ccncc3)c(-c3ccc4c(c3)CC/C4=N\O)[nH]2)cc1` yielded an inhibition of 4.58%.
`CCCN(CCS(C)(=O)=O)Cc1ccc(-c2ccc3ncnc(Nc4ccc(OCc5cccc(F)c5)c(Cl)c4)c3c2)o1` was tested, and the inhibition was 2.11%.
With `CCc1nn2ncccc2c1-c1ccnc(NC2CC2)n1` the inhibition was 5.22%.
For `CCNC(=O)O[C@H]1CN[C@H](C#Cc2cc3ncnc(Nc4ccc(OCc5cccc(F)c5)c(Cl)c4)c3s2)C1`, the inhibition was 5.21%.
`CNC(=O)c1cccc(C#Cc2cncnc2Nc2ccc(OCc3cccc(F)c3)c(Cl)c2)c1` showed an inhibition of 7.85%.
In the case of `CCN1CCC(CC(=O)Nc2n[nH]c3nnc(-c4cccc(F)c4F)cc23)CC1`, the inhibition is reported as 5.19%.
In the case of `c1cc(-c2cnn3nc(N4CCOCC4)ccc23)nc(NC2CC2)n1`, the inhibition is reported as 8.11%.
`CS(=O)(=O)CCNCc1coc(-c2ccc3ncnc(Nc4ccc(OCc5ccccc5)cc4)c3c2)c1` gave an inhibition of 3.71%.
Compound `COc1ccc(-c2cc3c(N)ncnc3o2)cc1` has an inhibition of -0.72%.
`N#Cc1c(NC(=O)CN2CCOCC2)sc2c1CCCC2` was tested, and the inhibition was 8.26%.
For `Clc1ccc(-c2nn3ncccc3c2-c2ccnc(Nc3ccccc3)n2)cc1`, the inhibition was -0.67%.
In the case of `COc1cc(/C=N/Nc2ncnc3[nH]ncc23)ccc1O`, the inhibition is reported as 15.1%.
In the case of `CC(C)(CO)CNC(=O)c1ccc2c(c1)/C(=N/Nc1ccc(S(N)(=O)=O)cc1)C(=O)N2`, the inhibition is reported as 77.1%.
Compound `Cc1ccc(O)cc1Nc1ccnc2cc(-c3ccccn3)ccc12` has an inhibition of 6.61%.
